Measured values published in PubChem BioAssay.
Activity calls are given as the source filed them.

Tests used:
[1] = binders of probe aFSTL3 on microarray, primary screen, stem cell growth factor project, biochemical, small-molecule microarray, fluorescence 635/667 (AID 1064); details: higher = more signal;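 note: measures binding of the biotinylated anti-FSTL3 antibody to printed compounds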
[2] = binders from COS7 lysate, DM2A8 probe, primary screen, torsin A project, cell lysate, small-molecule microarray, fluorescence 635/667 (AID 1065); details: higher = more signal, COS7 lysate expressing mutant human TOR1A
[3] = binders of probe aFGF2 on microarray, primary screen, stem cell growth factor project, biochemical, small-molecule microarray, fluorescence 635/667 (AID 1067); details: higher = more signal;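 note: measures binding of biotinylated aFGF2 protein to printed compounds on slides; z-score merges feature fluorescence and signal-to-noise across triplicate slides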
[4] = binders of probe aFGF10 on microarray, primary screen, stem cell growth factor project, biochemical, small-molecule microarray, fluorescence 635/667 (AID 1071); details: higher = more signal;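 note: score merges 667 nm spot intensity and signal to noise from triplicate slides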
[5] = target: Neurogenic locus notch homolog protein 2 (Homo sapiens) (UniProt Q04721); experiment: Notch2 binders on small-molecule microarrays, primary screen, biochemical, small-molecule microarray, 635 nm fluorescence, stem cell growth factors (AID 1073); details: Notch2 binding, higher = more signal
Chain of Neurogenic locus notch homolog protein 2 (Homo sapiens) (Q04721 whole entry, looked up, canonical isoform): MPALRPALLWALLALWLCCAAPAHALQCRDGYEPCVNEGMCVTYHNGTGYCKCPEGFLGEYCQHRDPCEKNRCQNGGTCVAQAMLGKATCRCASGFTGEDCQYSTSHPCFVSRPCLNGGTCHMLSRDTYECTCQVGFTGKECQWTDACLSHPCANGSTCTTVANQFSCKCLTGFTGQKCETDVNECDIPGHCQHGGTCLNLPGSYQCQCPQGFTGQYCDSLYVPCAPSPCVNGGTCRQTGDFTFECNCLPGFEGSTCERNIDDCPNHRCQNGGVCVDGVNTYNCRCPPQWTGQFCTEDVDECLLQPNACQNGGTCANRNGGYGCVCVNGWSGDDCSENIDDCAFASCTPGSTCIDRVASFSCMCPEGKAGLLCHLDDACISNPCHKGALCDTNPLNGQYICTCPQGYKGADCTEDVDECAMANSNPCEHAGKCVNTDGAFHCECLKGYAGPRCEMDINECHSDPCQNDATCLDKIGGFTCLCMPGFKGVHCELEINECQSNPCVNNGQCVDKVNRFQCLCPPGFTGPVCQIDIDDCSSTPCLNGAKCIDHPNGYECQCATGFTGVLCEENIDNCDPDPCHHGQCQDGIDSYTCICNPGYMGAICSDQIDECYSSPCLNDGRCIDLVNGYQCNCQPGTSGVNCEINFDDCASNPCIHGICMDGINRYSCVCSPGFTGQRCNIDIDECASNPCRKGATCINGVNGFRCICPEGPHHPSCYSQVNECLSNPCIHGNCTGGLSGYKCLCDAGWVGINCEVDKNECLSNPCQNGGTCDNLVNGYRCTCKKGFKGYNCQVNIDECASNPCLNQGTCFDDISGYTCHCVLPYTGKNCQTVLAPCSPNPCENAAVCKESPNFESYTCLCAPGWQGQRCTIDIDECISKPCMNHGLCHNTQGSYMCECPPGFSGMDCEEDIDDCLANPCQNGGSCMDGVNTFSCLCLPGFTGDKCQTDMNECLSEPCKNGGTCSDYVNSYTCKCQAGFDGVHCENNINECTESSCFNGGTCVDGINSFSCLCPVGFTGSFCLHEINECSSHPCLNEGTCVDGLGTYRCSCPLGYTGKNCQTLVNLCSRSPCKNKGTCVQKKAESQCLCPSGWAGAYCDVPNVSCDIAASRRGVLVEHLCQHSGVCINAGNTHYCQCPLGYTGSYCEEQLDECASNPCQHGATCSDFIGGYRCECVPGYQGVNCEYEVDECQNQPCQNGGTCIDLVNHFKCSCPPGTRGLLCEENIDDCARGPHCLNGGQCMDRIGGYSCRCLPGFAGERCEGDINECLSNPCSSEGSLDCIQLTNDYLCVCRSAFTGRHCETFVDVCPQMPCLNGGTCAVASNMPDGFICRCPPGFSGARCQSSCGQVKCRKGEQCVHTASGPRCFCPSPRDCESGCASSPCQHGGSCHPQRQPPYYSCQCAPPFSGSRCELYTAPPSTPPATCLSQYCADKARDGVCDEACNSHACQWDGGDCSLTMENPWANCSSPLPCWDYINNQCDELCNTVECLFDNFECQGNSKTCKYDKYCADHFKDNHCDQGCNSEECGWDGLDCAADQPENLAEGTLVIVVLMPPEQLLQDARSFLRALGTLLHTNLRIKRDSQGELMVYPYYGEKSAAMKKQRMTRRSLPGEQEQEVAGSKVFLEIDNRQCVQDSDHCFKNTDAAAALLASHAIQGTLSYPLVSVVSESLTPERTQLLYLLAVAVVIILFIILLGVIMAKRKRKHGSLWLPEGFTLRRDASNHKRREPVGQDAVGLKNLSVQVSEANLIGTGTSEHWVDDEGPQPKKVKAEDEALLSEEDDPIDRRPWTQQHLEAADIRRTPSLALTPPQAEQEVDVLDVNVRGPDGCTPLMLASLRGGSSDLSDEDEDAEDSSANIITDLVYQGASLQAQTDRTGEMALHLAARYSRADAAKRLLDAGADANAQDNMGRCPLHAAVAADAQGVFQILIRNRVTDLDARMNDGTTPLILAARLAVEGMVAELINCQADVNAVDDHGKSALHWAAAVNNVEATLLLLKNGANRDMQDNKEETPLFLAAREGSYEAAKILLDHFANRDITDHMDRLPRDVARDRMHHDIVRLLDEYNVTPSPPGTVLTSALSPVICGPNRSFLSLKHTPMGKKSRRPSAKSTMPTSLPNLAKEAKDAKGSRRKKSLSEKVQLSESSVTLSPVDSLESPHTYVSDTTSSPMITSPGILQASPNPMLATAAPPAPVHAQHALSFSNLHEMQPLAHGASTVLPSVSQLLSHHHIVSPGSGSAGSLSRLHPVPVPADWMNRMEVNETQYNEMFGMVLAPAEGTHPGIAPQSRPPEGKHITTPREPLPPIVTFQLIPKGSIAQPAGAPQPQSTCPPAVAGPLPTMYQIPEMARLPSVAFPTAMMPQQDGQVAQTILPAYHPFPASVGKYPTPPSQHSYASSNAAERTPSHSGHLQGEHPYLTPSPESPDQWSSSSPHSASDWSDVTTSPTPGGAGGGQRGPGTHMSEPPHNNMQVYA

[6] = target: Pro-neuregulin-1, membrane-bound isoform (Homo sapiens) (UniProt Q02297); experiment: NRG1 binders on small-molecule microarrays, primary screen, psychiatric disease protein project, biochemical, small-molecule microarray, fluorescence 635/667 (AID 1075); details: NRG1 binding, 635 nm fluorescence, higher = more signal;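 note: score combines 667 nm spot fluorescence with signal to noise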
Chain of Pro-neuregulin-1, membrane-bound isoform (Homo sapiens) (Q02297 whole entry, looked up, the tested form may be a part, canonical isoform): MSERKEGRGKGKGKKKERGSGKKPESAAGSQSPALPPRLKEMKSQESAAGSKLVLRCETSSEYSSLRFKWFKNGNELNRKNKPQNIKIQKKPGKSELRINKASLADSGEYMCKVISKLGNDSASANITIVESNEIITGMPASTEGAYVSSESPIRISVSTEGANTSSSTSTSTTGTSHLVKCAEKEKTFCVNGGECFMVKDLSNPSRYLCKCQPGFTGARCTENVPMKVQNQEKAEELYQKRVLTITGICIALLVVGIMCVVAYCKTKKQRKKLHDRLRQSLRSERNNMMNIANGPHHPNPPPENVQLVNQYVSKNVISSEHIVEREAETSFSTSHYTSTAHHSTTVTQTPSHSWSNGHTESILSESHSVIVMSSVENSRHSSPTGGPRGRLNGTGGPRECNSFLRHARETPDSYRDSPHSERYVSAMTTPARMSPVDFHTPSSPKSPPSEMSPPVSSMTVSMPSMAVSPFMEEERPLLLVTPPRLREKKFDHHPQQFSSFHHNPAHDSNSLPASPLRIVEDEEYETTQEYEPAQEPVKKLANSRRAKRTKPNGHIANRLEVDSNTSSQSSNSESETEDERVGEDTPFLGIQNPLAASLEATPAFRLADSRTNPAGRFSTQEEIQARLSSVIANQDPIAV

[7] = system: Neuregulin-1 EGF-like domain; experiment: binders of neuregulin-1 EGF-like domain, primary screen, biochemical, small-molecule microarray, 635 nm fluorescence (AID 1081); details: small-molecule microarray binding, higher = more signal;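 note: binding of the protein to compounds printed on small-molecule microarray slides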
[8] = FRG1 promoter luciferase signal modulators, primary screen, FRG1 inhibition for FSHD, cell-based, C2C12 myotubes, firefly/Renilla luciferase, luminescence (AID 1084); details: higher = more signal, called active from +8 up or from −8 down
[9] = binders of probe aFST on microarray, primary screen, stem cell growth factor project, biochemical, small-molecule microarray, fluorescence 635/667 (AID 1086); details: higher = more signal;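 note: score merges 667 nm fluorescence with signal-to-noise of each printed compound spot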
[10] = binders of probe aHhip on microarray, primary screen, stem cell growth factor project, biochemical, small-molecule microarray, fluorescence 635/667 (AID 1087); details: higher = more signal;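 note: score merges spot fluorescence at 667nm with spot signal to noise ratio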
[11] = system: PRMT1 (protein arginine N-methyltransferase 1); experiment: PRMT1 binders on small-molecule microarrays, primary screen, biochemical, small-molecule microarray, 635 nm fluorescence (AID 1088); details: small-molecule microarray binding, higher = more signal;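 note: binding of Prmt1 protein to compounds spotted on small-molecule microarray slides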
[12] = yeast growth modulation, basal conditions, primary screen, YJM789 clinical isolate, OD600, 24 h (AID 1089);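 note: growth of clinical yeast isolate S. cerevisiae YJM 789 seeded 1000 cells per well; test concentration not given here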; details: S. cerevisiae YJM789 growth, higher = more signal, called active from +8 up or from −8 down
[13] = fission yeast growth modulation, primary screen, strain 972, OD600, 24 h, no modulator (AID 1090);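 note: basal condition with compound alone and no growth modifier present; test concentration not given here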; details: S. pombe 972 growth, higher = more signal, called active from +8 up or from −8 down
[14] = S. cerevisiae growth modulation with rapamycin, primary screen, strain BY4716, OD600, 96 h (AID 1091); details: higher = more signal, called active from +8 up or from −8 down; note: test concentration not given here
[15] = target: Torsin-1A-interacting protein 2 (Homo sapiens) (UniProt Q8NFQ8); experiment: LULL1 binders on small-molecule microarray, primary screen, cell lysate, human LULL1 lysate, 635/667 nm fluorescence (AID 1092); details: hLULL1 lysate binding, 635 nm fluorescence, higher = more signal;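 note: probe is lysate of COS7 cells overexpressing human LULL1; score merges per-feature 667 nm fluorescence with signal-to-noise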
Chain of Torsin-1A-interacting protein 2 (Homo sapiens) (Q8NFQ8 whole entry, looked up): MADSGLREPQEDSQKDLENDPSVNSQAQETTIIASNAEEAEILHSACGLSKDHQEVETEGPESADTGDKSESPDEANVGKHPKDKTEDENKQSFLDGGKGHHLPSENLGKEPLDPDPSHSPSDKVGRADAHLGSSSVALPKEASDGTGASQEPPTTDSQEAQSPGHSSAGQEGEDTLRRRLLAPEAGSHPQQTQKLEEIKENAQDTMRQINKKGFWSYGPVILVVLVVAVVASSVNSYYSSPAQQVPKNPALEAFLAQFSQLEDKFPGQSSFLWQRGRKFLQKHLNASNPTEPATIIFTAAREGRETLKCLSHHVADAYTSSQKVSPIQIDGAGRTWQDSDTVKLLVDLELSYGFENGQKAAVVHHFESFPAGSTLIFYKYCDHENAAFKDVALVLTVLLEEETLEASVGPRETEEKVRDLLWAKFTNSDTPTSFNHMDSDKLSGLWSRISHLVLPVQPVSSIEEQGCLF

[16] = E. coli growth modulation, two-sided OD650, primary screen, E. coli filamentation project, strain DRC41, 24 h (AID 1093); details: OD650, 24 h, higher = more signal, called active from +8 up or from −8 down;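 note: MC1000 strain lacking acrAB efflux and sulA so SOS filamentation is blocked; test concentration not given here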
[17] = small-molecule microarray binders of probe aLefty2, primary screen, biochemical, biotinylated probe, 635/667 nm fluorescence (AID 1094); details: higher = more signal;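 note: score merges spot fluorescence near 667 nm with spot signal-to-noise ratio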
[18] = system: Noggin (protein binding on small-molecule microarray); experiment: Noggin binders on small-molecule microarray, primary screen, biochemical, 635/667 nm fluorescence (AID 1095); details: 635 nm fluorescence, higher = more signal;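 note: score merges 667 nm feature fluorescence with signal to noise over triplicate slides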
[19] = target: Neurogenic locus notch homolog protein 3 (Homo sapiens) (UniProt Q9UM47); experiment: NOTCH3 binders on small-molecule microarray, primary screen, biochemical, 635/667 nm fluorescence (AID 1096); details: NOTCH3 binding, 635 nm fluorescence, higher = more signal
[20] = small-molecule microarray binders of probe aEGFR, primary screen, biochemical, biotinylated probe, 635/667 nm fluorescence (AID 1097); details: higher = more signal;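 note: probe is a biotinylated anti-EGFR antibody binding compounds printed on slides; score combines fluorescence near 667 nm and signal to noise of each spot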

| Structure (SMILES) | composite z-score [1] | composite z-score [2] | composite z-score [3] | composite z-score [4] | composite z-score [5] | composite z-score [6] | composite z-score [7] | z-score [8] | composite z-score [9] | composite z-score [10] | composite z-score [11] | z-score [12] | z-score [13] | z-score [14] | composite z-score [15] | z-score [16] | composite z-score [17] | composite z-score [18] | composite z-score [19] | composite z-score [20] |
| --- | --- | --- | --- | --- | --- | --- | --- | --- | --- | --- | --- | --- | --- | --- | --- | --- | --- | --- | --- | --- |
| O=C1C2C=CC(C(O)c3ccc(Br)cc3)N(Nc3ccccc3)C2C(=O)N1c1ccccc1 (stereo not given) | 0.385 | 0.227 | 0.191 | 0.82 | 1.41 | 1.86 | 1.09 | -2.33 (inactive) | -0.194 | -0.0645 | 0.826 | 0.379 (inactive) | 0.443 (inactive) | 0.84 (inactive) | 2.12 | -1.59 (inactive) | 0.228 | -0.325 | 1.12 | -0.0123 |
| COCCOC(=O)N1C(=O)[C@@]2(c3cc(C#CCNC(N)=O)ccc31)[C@H](c1ccc(OCCO)cc1)N1[C@H](c3ccccc3)[C@H](c3ccccc3)OC(=O)[C@H]1[C@@H]2C(=O)N1CCN(c2ncccn2)CC1 | 0.496 | 0.287 | -0.0478 | 0.748 | 1.04 | 0.37 | 0.482 | -0.0699 (inactive) | 0.974 | -0.173 | 1.43 | 1.22 (inactive) | 0.423 (inactive) | 4.72 (inactive) | 2.1 | 0.338 (inactive) | 0.456 | 1.35 | 1.1 | -0.0424 |
| [N-]=[N+]=NCc1ccccc1[C@H]1OC(c2ccc(OCCCO)cc2)=N[C@@]1(Cc1ccccc1N=[N+]=[N-])C(=O)N1CCCCC1 | 0.398 | 0.221 | 0.141 | 0.263 | 1.32 | 1.32 | 1.04 | -1.6 (inactive) | 1.41 | -0.199 | 1.53 | 0.401 (inactive) | 0.763 (inactive) | 2.23 (inactive) | 3.44 | 0.203 (inactive) | 0.352 | 0.667 | 1.12 | 0.23 |
| N#Cc1ccc(NN2C(C(O)c3ccco3)C=CC3C(=O)N(c4ccccc4)C(=O)C32)cc1 (stereo not given) | 0.188 | -0.0615 | -0.0133 | 0.758 | 0.54 | 0.989 | 0.754 | 0.768 (inactive) | 0.39 | -0.249 | 0.327 | 0.0011 (inactive) | 0.376 (inactive) | 1.7 (inactive) | 2.41 | -3.5 (inactive) | 0.0815 | -0.0593 | 0.591 | -0.0411 |
| O=C1N(CCS(=O)(=O)c2ccccc2)c2ccccc2[C@H]2OC(c3ccc(OCCCO)cc3)=N[C@@]12CCS(=O)(=O)c1ccccc1 | 2.15 | 0.625 | 0.415 | 0.202 | 1.5 | 1.38 | 1.36 | -0.938 (inactive) | 1.43 | 0.772 | 1.55 | 2.95 (inactive) | 2.54 (inactive) | 7.94 (inactive) | 3.1 | 0.8 (inactive) | 0.856 | 1.08 | 1.07 | 0.723 |
| COc1ccc([Si](C)(C)[C@@H]2[C@@H](CC(=O)N3Cc4ccccc4C[C@H]3CO)O[C@]3(C(=O)N(Cc4cccc(N5CCCCC5=O)c4)c4ccccc43)[C@H]2C)cc1 | -0.429 | 0.569 | 0.0207 | 0.494 | 0.523 | 0.69 | 0.899 | -2.18 (inactive) | 0.272 | -0.0994 | 1.55 | 0.318 (inactive) | 1.41 (inactive) | 2.4 (inactive) | 1.79 | 0.73 (inactive) | -0.0878 | 1.41 | 1.07 | -0.0356 |
| CN(C)CCCCCCNC(=O)[C@@H]1C[C@@H]2C(=O)NCC(=O)N2[C@@H]1c1ccc(O)cc1 | -0.316 | 1.51 | 0.0231 | 1.26 | 0.194 | 0.504 | 1.34 | 2.08 (inactive) | 0.92 | 0.107 | 1.53 | -1.2 (inactive) | -0.639 (inactive) | -0.296 (inactive) | 2.72 | -0.427 (inactive) | -0.16 | 1.47 | 1.04 | -0.0304 |
| O=C1c2ccccc2[C@](Cc2ccccc2I)(C(=O)NCC(F)(F)F)[C@H](c2ccc(CO)cc2)N1Cc1ccccc1 | -0.213 | -0.0086 | 0.0363 | 0.15 | 1.39 | 1.12 | 1.21 | -0.508 (inactive) | 0.585 | 0.0734 | 1.55 | -0.943 (inactive) | -0.732 (inactive) | -0.666 (inactive) | 2.45 | 0.29 (inactive) | -0.0907 | 0.444 | 1.16 | -0.0679 |
| Cc1ccc(S[C@]2(C(=O)O)CC(=O)N(C3CCCCC3)[C@@H]2c2ccc(CO)cc2)cc1 | -0.27 | 0.333 | -0.0943 | -0.315 | 0.555 | 1.36 | 0.962 | -1.02 (inactive) | 0.157 | 0.0496 | 1.42 | 0.316 (inactive) | 0.222 (inactive) | 9.82 (active) | 2.82 | 0.999 (inactive) | -0.132 | 0.243 | 0.233 | 0.0346 |
| CCCC[C@@H](O)C1=C(COc2ccccc2)Cn2c(=O)n(-c3ccccc3)c(=O)n2[C@H]1CO | -0.353 | -0.0302 | -0.118 | 0.0467 | -0.239 | -0.21 | -0.851 | -1.83 (inactive) | -0.512 | 0.0274 | 0.0063 | -2.31 (inactive) | -1.82 (inactive) | -1.17 (inactive) | 0.94 | 1.87 (inactive) | -0.285 | -0.376 | -0.88 | -0.229 |
